NOMO-1 viab = NOMO-1 AML cell viability reduction, primary screen, STK33 inhibitor project, CellTiter-Glo luminescence. NOMO-1 AML viability, 72 h. inhibition, % (test concentration not listed). 37,000 tested, 7.5% active; in the data active = inhibition above about 80%; inconclusive = no clear call, values can overlap the other calls
PD-1 reversal = activators reversing PD-1 mediated T-cell inhibition, primary screen, luminescence, primary human CD4 T cells, PD-L1 beads | 29,000 tested, under 10 active | AID 2316, 2010 | activation, % (test concentration not listed) | CellTiter-Glo 96 h; call rule not given here
STK33 kin inh = STK33 kinase inhibitors, primary screen, biochemical, luminescence, ADP-Glo, MBP substrate; Serine/threonine-protein kinase 33 (Homo sapiens), Q9BYT3; inhibition, % at 12.5 µM; 27,000 tested, 0.44% active; AID 2322, 2010; in the data active = inhibition above about 20%; inconclusive = no clear call, values can overlap the other calls
Target sequence (Q9BYT3 whole entry, looked up): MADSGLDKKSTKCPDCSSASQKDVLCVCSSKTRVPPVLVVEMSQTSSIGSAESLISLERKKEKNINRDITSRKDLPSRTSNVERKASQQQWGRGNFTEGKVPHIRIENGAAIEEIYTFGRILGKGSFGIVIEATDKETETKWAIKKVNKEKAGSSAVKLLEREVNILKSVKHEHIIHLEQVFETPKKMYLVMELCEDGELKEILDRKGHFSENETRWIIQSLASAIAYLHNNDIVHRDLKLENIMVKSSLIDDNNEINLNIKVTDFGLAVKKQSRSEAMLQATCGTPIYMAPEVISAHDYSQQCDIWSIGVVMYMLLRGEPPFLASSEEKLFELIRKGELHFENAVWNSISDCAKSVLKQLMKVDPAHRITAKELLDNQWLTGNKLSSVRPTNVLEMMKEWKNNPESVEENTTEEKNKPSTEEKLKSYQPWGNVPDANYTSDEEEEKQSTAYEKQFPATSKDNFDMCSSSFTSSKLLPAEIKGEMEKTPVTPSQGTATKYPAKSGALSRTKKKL
A number is an active result; . = inactive; ? = inconclusive; / = not tested or not shown. The full list was thinned out, with hits kept by preference.

SMILES	NOMO-1 viab	PD-1 reversal	STK33 kin inh
O=C(NC(=S)NC12CC3CC(CC(C3)C1)C2)c1ccccc1	.	.	/
C[C@H]1CN([C@@H](C)CO)C(=O)Cc2cc(NC(=O)Nc3ccc(C(F)(F)F)cc3)ccc2O[C@H]1CN(C)Cc1ccncc1	134	.	.
C[C@@H]1CN([C@H](C)CO)C(=O)c2cccc(NC(=O)c3nc4ccccc4s3)c2O[C@@H]1CN(C)Cc1ccccc1	.	/	/
O=C1NN=C(c2ccccc2)/C1=C1\OC(c2ccccc2)=CS1	138.8	.	/
C[C@@H]1CN([C@@H](C)CO)C(=O)c2cccc(NC(=O)C3CCCCC3)c2O[C@H]1CN(C)Cc1ccccc1	96	.	/
Cc1noc(C)c1NC(=O)Nc1cccc2c1O[C@H](CN(C)C(=O)Nc1ccccc1)[C@H](C)CN([C@H](C)CO)C2=O	.	.	/
O=C(NCc1ccco1)c1cnsn1	.	/	.
O=C(CCCCCCCCc1ccccc1)c1c(O)cc(O)cc1O	/	/	.
C[C@@H]1CN([C@@H](C)CO)C(=O)c2cc(NC(=O)Cc3cn(C)c4ccccc34)ccc2O[C@@H]1CN(C)Cc1ccccc1	.	.	/
C[C@H](CO)N1C[C@H](C)[C@@H](CN(C)Cc2ccc(C(F)(F)F)cc2)Oc2c(NC(=O)Nc3ccc4c(c3)OCO4)cccc2C1=O	105	.	/
COc1ccc(CN(C)C[C@H]2Oc3ccc(NS(=O)(=O)c4ccc(C)cc4)cc3CC(=O)N([C@@H](C)CO)C[C@@H]2C)cc1	.	/	/
C[C@H](CO)N1C[C@H](C)[C@@H](CN(C)Cc2ccc(-c3ccccc3)cc2)Oc2c(NC(=O)C3CC3)cccc2C1=O	89	/	/
COc1ccc([C@H]2COc3c(ccc(O)c3OC)C2)c(OC)c1O	.	/	.
COC(=O)c1ccccc1NC(=O)CNC(=O)c1ccc(Cl)cc1Cl	.	/	.
COc1cc2ncnc(Nc3ccc(OCc4ccccc4)cc3)c2cc1OC	.	.	.
C[C@H](CO)N1C[C@H](C)[C@H](CN(C)Cc2ccncc2)Oc2ccc(NC(=O)C3CCCCC3)cc2C1=O	.	.	.
C[C@@H]1CN([C@H](C)CO)C(=O)c2cccc(NC(=O)Nc3ccc(F)cc3)c2O[C@@H]1CN(C)C(=O)Nc1ccc2c(c1)OCO2	.	/	/
O=[N+]([O-])c1cccc(-c2nn(-c3ccccc3)cc2CNCc2ccccc2)c1	93	.	.
NC(=O)c1ccccc1NCC(=O)c1ccc(F)cc1	.	.	/
C[C@@H]1CN([C@@H](C)CO)C(=O)Cc2cc(NC(=O)Nc3ccc(C(F)(F)F)cc3)ccc2O[C@@H]1CN(C)Cc1ccncc1	116	.	.
COc1ccc(CN(C)C[C@@H]2OCCCC[C@@H](C)Oc3ccc(NC(=O)NC(C)C)cc3C(=O)N([C@H](C)CO)C[C@@H]2C)cc1	.	.	.
COc1ccc(/C=C2\SC(=S)N(CCCC(=O)O)C2=O)cc1OC	.	.	/
C[C@H]1CN([C@@H](C)CO)C(=O)c2cccc(NC(=O)c3nc4ccccc4s3)c2O[C@@H]1CN(C)Cc1ccc2c(c1)OCO2	.	/	/
C[C@@H]1CN([C@H](C)CO)C(=O)Cc2cc(NC(=O)CCN3CCOCC3)ccc2O[C@H]1CN(C)Cc1ccc2c(c1)OCO2	.	/	.
C[C@@H]1CN([C@H](C)CO)C(=O)Cc2cc(NS(=O)(=O)c3ccccc3)ccc2O[C@@H]1CN(C)CC1CCCCC1	.	.	.
COc1ccc(-c2cc(=O)c3c(OC)c(OC)c(OC)c(OC)c3o2)cc1OC	.	.	.
Cc1sc(NC(=O)c2ccccc2)c(C(=O)N2CCCCC2)c1C	.	.	/
COc1ccc(CN(C)C[C@@H]2Oc3c(NC(=O)C4CCCCC4)cccc3C(=O)N([C@@H](C)CO)C[C@H]2C)cc1	98	.	/
COc1ccc(OC)c(Nc2ncnc3c2cnn3-c2ccccc2)c1	.	.	.
C=CCNC(=O)[C@@H]1[C@H]2C(=O)O[C@H](c3ccccc3)[C@H](c3ccccc3)N2[C@H](c2ccc(O)cc2)[C@@]12C(=O)Nc1ccc(C#CC3=CCCCC3)cc12	/	/	.
